Screens deposited in PubChem by National Center for Advancing Translational Sciences (NCATS).
D3 ag = D3 dopamine receptor (human) agonism; 0.58% of 410,000 active; D3R DiscoveRx beta-arrestin cells, luminescence, 90 min; P35462; max activation, %; AID 652048; in the data active means max activation above about 30%
Target sequence (P35462 whole entry, looked up): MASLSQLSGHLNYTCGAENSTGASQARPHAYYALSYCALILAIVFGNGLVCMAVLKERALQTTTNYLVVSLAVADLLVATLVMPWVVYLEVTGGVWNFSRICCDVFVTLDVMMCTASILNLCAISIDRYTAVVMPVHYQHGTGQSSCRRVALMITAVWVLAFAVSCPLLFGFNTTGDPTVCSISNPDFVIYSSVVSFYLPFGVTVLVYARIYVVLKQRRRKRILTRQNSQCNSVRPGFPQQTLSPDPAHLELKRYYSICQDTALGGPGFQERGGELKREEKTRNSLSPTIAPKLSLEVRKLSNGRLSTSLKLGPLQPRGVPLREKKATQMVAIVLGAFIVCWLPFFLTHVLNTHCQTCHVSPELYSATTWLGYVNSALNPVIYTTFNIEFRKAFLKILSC
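Cells at 1500/well, incubated overnight, then treated with pinned compounds (dopamine as control) for 90 min at 37 degrees C. DiscoveRx reagent added for 30 - 60 minutes at room temperature; luminescence read.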
HepG2 tox = HepG2 cytotoxicity, counter-screen for TGF-b inhibitors; Potency, µM (series often up to 46.1 µM), usual class: cytotoxic; HepG2 CAGA-GFP viability, ATP luminescence, 18 h; AID 588856; 0.76% of 410,000 active
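CellTiter-Glo luminescence gave cytotoxicity after 18 hours at 37 degrees C. The cells were HepG2 CAGA-GFP in 1% FBS DMEM, stimulated with 500 pg/mL TGF-beta after compound addition. %Activity was normalised to no-cell wells (complete cell-killing) and DMSO (no toxicity), and curves were fitted and classified.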
ATXN2 expr inh = inhibitors of ATXN2 expression; HEK-293 ATXN2-luciferase reporter, luminescence, 24 h; AID 1745845; Potency, µM (titrated, usually from 57 µM), usual class: inhibitors; 0.72% of 360,000 active; further: nearly all actives have a fitted effect of over 55% in size
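qHTS (up to 57 uM final) was run with 24 h compound exposure of reporter cells at 37 °C. Each well was multiplexed: SteadyGlo luminescence measured ATXN2-luciferase expression after a fluorogenic Gly-Phe-AFC viability readout (25 uM final).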
S2 tox = viability counter-screen for ATXN expression inhibitors; Potency, µM (top dose mostly 56.7 µM), actives largely listed as cytotoxic; 0.49% of 400,000 active; S2 cells (HEK-293 line with an ATXN2-luciferase reporter) viability, CellTiter-Fluor protease fluorescence, 24 h; further: nearly all actives have a fitted effect of over 40% in size
DRD3 antagonist = D3 dopamine receptor (human) antagonism; D3R cells, DiscoveRx beta-arrestin luminescence, antagonist mode; stronger effect = lower value; 2.5% of 360,000 active; max response, negative = inhibition, %; in the data active means max response below about -50%; inconclusive means no clear call, values can overlap the other calls
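Cells plated overnight at 1500 cells/well, then exposed to library compounds with dopamine controls for 90 minutes at 37 degrees C. DiscoveRx reagent added for 30–60 minutes at room temperature; luminescence read, quantitative HTS format.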
TGFb inhibitor = TGF-b pathway inhibition; HepG2 CAGA-GFP TGF-b/SMAD3 reporter, GFP fluorescence, 18 h; TGF-beta stimulated, 500 pg/mL final; Potency, µM (titrated, usually from 46.1 µM), usual class: inhibitors; 1.2% of 410,000 active; AID 588855; further: nearly all actives have a fitted effect of over 65% in size
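First, reporter cells (HEPG2 CAGA-GFP) rested 2 h at 37 degrees C. Next, compounds were pinned in and TGF-beta added to 500 pg/mL final. After 18 h, GFP was imaged per cell and summed per well.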
Large screens that a line does not name were inactive. A selection: hits, their analogues and other compounds. The true share with any hit is near 4.7%. Unless noted, the call rests on the fitted dose curve; in most records, active means well fitted curve in the direction sought with a large enough effect; inconclusive means small, poorly fitted or top-dose-only effect, or another doubt; inactive means no such curve, though single readings can be large; an effect the other way counts as inactive or inconclusive.

CCCCC(=O)Nc1cc(-c2cn3cccnc3n2)ccc1C	none (no result: ATXN2 expr inh, S2 tox, DRD3 antagonist)
CC1(Cc2ccc(Cl)c(Cl)c2)C(=O)Nc2ccc(S(=O)(=O)NC3CCCCC3)cc21 (stereo unspecified)	TGFb inhibitor 13µM
CCn1cnc2c1c(=O)n(CC(=O)Nc1ccc3c(c1)OC(F)(F)O3)c(=O)n2Cc1ccccc1	DRD3 antagonist -50
CCCCn1c(N)c(N(CC(C)C)C(=O)C2CC(=O)N(c3ccc4c(c3)OCCO4)C2)c(=O)[nH]c1=O (stereo unspecified)	DRD3 antagonist -54.6
Cc1cccnc1C(NC(=O)C1CCN(Cc2ccc(Oc3ccccc3)cc2)CC1)c1ccccc1 (stereo unspecified)	ATXN2 expr inh inconclusive, S2 tox inconclusive, DRD3 antagonist -81, TGFb inhibitor inconclusive
COc1ccc(-c2nc(CCNC(=O)Cc3ccc(F)cc3)cs2)cc1	none (no result: ATXN2 expr inh, S2 tox, DRD3 antagonist)
CC(=O)N1CCc2c(sc3c2c(=O)n(-c2ccc(C)cc2)c(=O)n3CC(=O)Nc2ccccc2)C1	none (no result: DRD3 antagonist)
CC(O)(COc1ccccc1)c1ccc2c(c1)CN(C/C=C/c1ccco1)CCO2 (stereo unspecified)	none (no result: D3 ag, HepG2 tox, ATXN2 expr inh, DRD3 antagonist, TGFb inhibitor)
COc1ccc(Nc2nc(Nc3ccc(OC)cc3)nc(-n3[nH]c(=O)c(C)c3C)n2)cc1	DRD3 antagonist -59
CC(C)C[C@H]1CNC(=S)N1CC1CCCN1C[C@H](Cc1ccc(O)cc1)N1C[C@H](Cc2ccccc2)N(CC2CCCCCC2)C1=S (stereo partly specified)	TGFb inhibitor inconclusive
Cn1cnc(S(=O)(=O)N2CCCCC2c2cc(C(=O)Nc3cccc(C#N)c3)no2)c1 (stereo unspecified)	DRD3 antagonist -80
O=C(COc1ccccc1)N/N=C/c1ccc([N+](=O)[O-])o1	HepG2 tox 11µM, S2 tox inconclusive, TGFb inhibitor 11µM (no result: ATXN2 expr inh)
O=C(Nc1cccc(C(F)(F)F)c1)C1Cc2c(-c3ccccc3)ccnc2O1 (stereo unspecified)	ATXN2 expr inh inconclusive, TGFb inhibitor inconclusive
Cc1c(CC(=O)NCCCC(=O)O)c(=O)oc2cc3c(cc12)CCC(C)(C)O3	ATXN2 expr inh 3.2µM
COc1cc(OC)c2ccc(=O)oc2c1C(CCN1CCCC1)c1ccc2c(c1)OCO2 (stereo unspecified)	S2 tox 14µM
c1csc(Cc2nn3c(-c4n[nH]c5c4CCC5)nnc3s2)c1	DRD3 antagonist -61.5
O=C(CNC(=S)N(CCCN1CCOCC1)Cc1cccs1)NCc1ccccc1Cl	DRD3 antagonist -58.5, TGFb inhibitor inconclusive (no result: ATXN2 expr inh)
CN(CCCNC(=O)C1CCCN(S(=O)(=O)c2cnc[nH]2)C1)c1ccccc1 (stereo unspecified)	none
CCSc1nc(=O)n(-c2ccccc2)c(C)c1C(C)=O	DRD3 antagonist inconclusive
Nc1nc(N)c2c(OCc3ccc(C(F)(F)F)cc3)cccc2n1	TGFb inhibitor inconclusive (no result: D3 ag, ATXN2 expr inh, S2 tox, DRD3 antagonist)
CNC(=O)/C(C#N)=C/c1c(N(Cc2ccccc2)Cc2ccccc2)nc2c(C)cccn2c1=O	S2 tox inconclusive, TGFb inhibitor 13µM
Fc1ccc(-c2ccc(CNCc3ccccn3)o2)cc1	S2 tox inconclusive, DRD3 antagonist inconclusive
C[C@H](CCC(=O)OCc1cn(CC(=O)c2ccc(O)cc2)nn1)C1CC[C@H]2[C@@H]3CC[C@@H]4C[C@H](O)CC[C@]4(C)[C@H]3C[C@H](O)[C@]12C (stereo partly specified)	D3 ag 44, ATXN2 expr inh inconclusive, S2 tox inconclusive, TGFb inhibitor inconclusive
CCCCNc1c(-c2ccc(SC3CCCCC3)cc2)nc2cnccn12	D3 ag 40, ATXN2 expr inh inconclusive, TGFb inhibitor inconclusive (no result: S2 tox)
O=C(Nc1cc(Cl)cc(Cl)c1)c1cnn2c1NC(=C1CC1)C=C2C(F)F	none (no result: D3 ag, ATXN2 expr inh, S2 tox, DRD3 antagonist)
O=C(c1ccc(F)cc1)C1CCN(Cc2cn[nH]c2-c2ccc(F)cc2)CC1	DRD3 antagonist inconclusive
COc1ccc(CCN(C)CCCC(C#N)(c2cc(OC)c(OC)c(OC)c2)C(C)C)cc1OC (stereo unspecified)	S2 tox inconclusive, DRD3 antagonist -57
CCC[C@H](Nc1nc(-c2ccc(NC(=O)NCC)c(OC)c2)ncc1C)c1cccnc1	none (no result: D3 ag, HepG2 tox, S2 tox, DRD3 antagonist, TGFb inhibitor)
CCN(CCO)Cc1cc(=O)oc2cc3c(cc12)CCC3	S2 tox inconclusive
COc1cccc(-c2sc3ccc(OC)cc3c2C#CC(C)(C)O)c1	D3 ag 71, TGFb inhibitor 16µM
C[n+]1c2n(c3ccccc31)N=C(c1cc(C(C)(C)C)c(O)c(C(C)(C)C)c1)CS2	ATXN2 expr inh inconclusive, S2 tox 22µM, TGFb inhibitor 6.3µM
COc1ccc(CCNC(=O)CSc2nc3ccccc3nc2Cc2ccc(C)cc2)cc1OC	none (no result: DRD3 antagonist)
COc1c(C)cc(NS(=O)(=O)c2ccc3c(c2)OCCO3)cc1C	none (no result: DRD3 antagonist)
CN1CCC(Nc2ncc3ncnc(Nc4ccc(F)c(Cl)c4)c3n2)CC1	ATXN2 expr inh 28µM, S2 tox inconclusive (no result: HepG2 tox, DRD3 antagonist, TGFb inhibitor)
COc1ccc(NC(=O)c2oc3ccc(S(=O)(=O)N4CCCCC4)cc3c2C)cc1	none (no result: DRD3 antagonist)
COCCNCCCCOc1ccc(Br)cc1C	none
S=c1nc2ccccc2c2nc(-c3ccccc3Br)[nH]n12	ATXN2 expr inh 25µM, S2 tox inconclusive
CC(C)Cn1c(N)c(C(=O)COC(=O)/C=C/c2cccs2)c(=O)n(C)c1=O	D3 ag 33, ATXN2 expr inh inconclusive, S2 tox inconclusive
O=C(CSc1ncc2c(n1)-c1ccc(Cl)cc1N(Cc1ccccc1)S2(=O)=O)Nc1ccccc1C(F)(F)F	none (no result: DRD3 antagonist)
COc1ccc(NC(=O)C2(C)Cc3c(-c4ccc5c(c4)OCO5)ccnc3O2)cn1 (stereo unspecified)	S2 tox inconclusive, DRD3 antagonist -53
Cc1nnc(N2CCCC(C(=O)Nc3cccc(C(F)(F)F)c3)C2)c2nn(-c3ccccc3)c(C)c12 (stereo unspecified)	S2 tox 16µM, TGFb inhibitor inconclusive (no result: DRD3 antagonist)
OC[C@H]1OC([S-])[C@H](O)[C@@H](O)[C@@H]1O.[Au+] (stereo partly specified)	none (no result: HepG2 tox, ATXN2 expr inh, S2 tox, DRD3 antagonist, TGFb inhibitor)
COc1ccc(C(=O)N[C@H](C(=O)Nc2nc3c(s2)CCCC3)C(C)C)cc1	TGFb inhibitor inconclusive
C=CCNCCCOc1ccc(C(C)(C)c2ccccc2)cc1	DRD3 antagonist inconclusive
Cc1cccc(-c2n[nH]c(=S)n2-c2ccccc2)c1[N+](=O)[O-]	none
COc1ccc(C(=O)/C=C/C(=O)N(Cc2ccccc2)C(C(=O)NC2CCCCC2)c2ccncc2)c(O)c1 (stereo unspecified)	S2 tox inconclusive, TGFb inhibitor inconclusive
CC1CCN(CC(O)COc2ccc(F)cc2)CC1 (stereo unspecified)	DRD3 antagonist inconclusive
